# Assay results as given in PubChem BioAssay AID1626 (SRMLSC, 2009).
# The campaign covered roughly 220,000 compounds. About 2,000 (0.91%) were called active. Another 2% or so got no clear call; they are omitted. No stated cut-off is given here; in the data, inconclusive means inhibition above about 80% without an active follow-up result; inactive means below that; test concentration not stated here. Only a sample is shown. Entries with a potency or affinity are not part of this list.
# Experiment: M. tuberculosis H37Rv growth inhibitors, H37Rv strain (AID 1626);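 further: bacteria incubated seven days before Alamar blue readout; 0% = bacteria only wells and 100% = bacteria with antibiotic wells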
# Details: hits give high values, concentration not given here
row,Structure (SMILES),inhibition
1,Cn1cc(/C=C(\C#N)C(=O)Nc2ncc(Cc3cccc(Cl)c3)s2)c2ccccc21,4.07% (inactive)
2,Cn1cc(/C=C(\C#N)C(=O)Nc2ncc(Cc3ccc(Cl)cc3)s2)c2ccccc21,1.97% (inactive)
3,COC(C/C=C/[C@H](O)[C@H](C)OCc1ccccc1)OC,-0.67% (inactive)
4,O=[N+]([O-])c1ccc(N=Nc2ccc(O)cc2O)cc1,5.58% (inactive)
5,O=c1[nH]c(O)c(N=Nc2ccc([N+](=O)[O-])cc2)c(=O)[nH]1,-0.55% (inactive)
6,COC(=O)CCC(=O)N1CCc2cc(S(=O)(=O)N3CCN(c4ccccc4Cl)CC3)ccc21,3.32% (inactive)
7,CN(C)c1ccc(C(=S)N2CCCCC2)cc1Br,6.15% (inactive)
8,Cc1cccc(N=c2c([N+](=O)[O-])nn(-c3ccc(Cl)cc3)n2O)c1,36.6% (inactive)
9,O=[N+]([O-])c1nn(-c2cccc(Cl)c2)n(O)c1=NCc1cccnc1,6.16% (inactive)
10,Cc1cc(C)cc(N=c2c([N+](=O)[O-])nn(-c3ccc(Cl)cc3)n2O)c1,48.3% (inactive)
11,Cc1ccc(CN=c2c([N+](=O)[O-])nn(-c3cccc(C)c3)n2O)cc1,-1.44% (inactive)
12,O=C(CCC1CCCN(Cc2ccc3c(c2)OCCO3)C1)NCc1ccccc1F (stereo unspecified),-11.3% (inactive)
13,CCCNC(=O)NC(=O)CSc1ccc2c(c1)OCCO2,5.15% (inactive)
14,O=C(C1CCN(c2nnc(-n3cccc3)s2)CC1)N1CCOCC1,0.74% (inactive)
15,O=C(NCCCN1CCc2ccccc2C1)C1CCN(c2nnc(-n3cccc3)s2)CC1,-4.77% (inactive)
16,O=C(C1CCCN(c2nnc(-n3cccc3)s2)C1)N1CCN(c2ccccc2)CC1 (stereo unspecified),63.1% (inactive)
17,O=C(Nc1cc(C(F)(F)F)ccc1Cl)C1CCN(c2nnc(-n3cccc3)s2)CC1,-3.21% (inactive)
18,COc1ccc(CN2C(=O)NC(=O)/C(=C\c3ccco3)C2=O)cc1,-5.87% (inactive)
19,O=C(O)c1cc([N+](=O)[O-])cc2c1nnn2O,-1.94% (inactive)
20,COc1cccc(Oc2ccc(N/C=C/C(=O)C(C)(C)C)cc2)c1,1.22% (inactive)
21,COc1cc(C(=O)Nc2ccc3c(c2)OCCO3)ccc1OC(C)C,-2.6% (inactive)
22,COc1ccccc1Oc1ccc(N/C=C/C(=O)C(C)(C)C)cc1,-4.81% (inactive)
23,Cc1ccc(N/C=C/C(=O)C(C)(C)C)c(O)c1,-0.76% (inactive)
24,CCOC(=O)c1ccc(NC(=O)Nc2ccc(OC)c(OC)c2)cc1,-4.38% (inactive)

row,Structure (SMILES),inhibition
1,CCOc1ccccc1N/C=C/C(=O)C(C)(C)C,4.06% (inactive)
2,COc1ccc(N/C=C/C(=O)c2ccc(OC)c(OC)c2)cc1,47% (inactive)
3,CCOC(=O)c1ccc(N/C=C\C(=O)c2cccc(OC)c2)cc1,94.8% (inactive)
4,COc1ccccc1N(C(=O)c1snc(C(N)=O)c1N)C(C(=O)NCCC(C)C)c1ccco1 (stereo unspecified),-1.7% (inactive)
5,COc1ccc(C(=O)NC(=O)Nc2ncccc2C)cc1,-9.06% (inactive)
6,O=C(N/N=C1\C(=O)c2cccc3cccc1c23)c1ccc(O)cc1,20.7% (inactive)
7,N#C/C(=C\c1c(Cl)cccc1Cl)c1nn(-c2ccccc2)c(-n2cccc2)c1C#N,-1.88% (inactive)
8,O=S(=O)(NCc1cccnc1)c1ccc(Cl)c(Cl)c1,-0.1% (inactive)
9,CCOC(=O)c1c(-c2ccccc2)csc1NC(=O)CSc1nncs1,4.86% (inactive)
10,CCN(CC)C(=O)C(=O)c1cccn1-c1cccc(Cl)c1C#N,-4.03% (inactive)
11,CC(=O)c1c(C)[nH]c(C(=O)NCCc2cccc(C)c2)c1C,3.77% (inactive)
12,CCn1c(COc2ccccc2)nc2ccccc21,-0.43% (inactive)
13,O=C(Cc1csc(-c2ccccc2)n1)NCc1cccs1,2.64% (inactive)
14,COc1ccccc1C(=O)OCc1c(F)cccc1Cl,-0.9% (inactive)
15,CCOC(=O)c1ccc(N/C=C/C(=O)c2ccc(OC)cc2)cc1,77.2% (inactive)
16,COC(=O)c1ccc(N/C=C/C(=O)c2ccc(OC)c(OC)c2)cc1,36.6% (inactive)
17,CCOC(=O)c1ccc(N/C=C/C(=O)c2ccco2)cc1,76.7% (inactive)
18,COc1ccc(C(=O)/C=C/Nc2ccc(NC(C)=O)cc2)cc1OC,0.63% (inactive)
19,O=C(Nc1ccc(F)cc1F)c1cccnc1,-2.1% (inactive)
20,O=C(NCCCCNC(=O)c1ccc(Br)s1)c1ccc(Br)s1,-1.39% (inactive)
21,CCOc1ccc(NC(=O)c2ccccc2OCC(=O)c2ccccc2)cc1,4% (inactive)
22,COc1ccccc1-c1nnc(SCC(=O)N2CCOCC2)n1-c1ccccc1,1.2% (inactive)
23,COCCn1c(C)cc(C(=O)CSc2nc(C)nc3sc4c(c23)CCC4)c1C,-2.28% (inactive)
24,O=C(NCC(=O)N1CCC(N2CCCCC2)CC1)C1CCCCC1,-10.3% (inactive)

row,Structure (SMILES),inhibition
1,CC(C)(C)c1nnc2sc(SCC(=O)N3CCc4ccccc43)nn2c1=O,1.69% (inactive)
2,CCS(=O)(=O)N1CCN(C2Cc3ccccc3C2)CC1,-4.5% (inactive)
3,CCOC(=O)/C=C/C(=O)OCC(=O)Nc1ccc(OC)c(Cl)c1,3.02% (inactive)
4,COC(=O)CCC(=O)Nc1ccc(Cl)c(Cl)c1,-2.69% (inactive)
5,COc1ccc(NC(=O)COC(=O)/C=C/C(=O)OCC(=O)Nc2ccc(OC)c(Cl)c2)cc1Cl,-1.96% (inactive)
6,Cc1cc(Cl)ccc1OCCCC(N)=O,-0.81% (inactive)
7,O=C(COC(=O)CCCOc1ccc(Cl)cc1Cl)Nc1cccc(Cl)c1,6.33% (inactive)
8,Cc1cc(Cl)ccc1OCCCC(=O)NN,-1.79% (inactive)
9,COc1ccc(NC(=O)COC(=O)CCCOc2ccc(Cl)cc2Cl)cc1,12.7% (inactive)
10,O=C(O)CCCC(=O)Nc1ccc(Cl)c(Cl)c1,-7.53% (inactive)
11,COc1ccc(CNC(=O)CS(=O)Cc2nc(-c3ccccc3C)oc2C)cc1 (stereo unspecified),7.5% (inactive)
12,COc1ccc(/C=N/NC(=O)c2ccc(CN3c4cccc5cccc(c45)S3(=O)=O)cc2)cc1,0.99% (inactive)
13,CCOC(=O)c1sc(NC(=O)CCCCl)nc1C,6.92% (inactive)
14,CC(C)Cn1c(N)c(C(=O)COC(=O)C2CCCCC2)c(=O)n(C)c1=O,-2.8% (inactive)
15,Cc1cc(NC(=O)COC(=O)c2ccc(S(=O)(=O)N3CCCC3)cc2)no1,5.16% (inactive)
16,CN(c1ccccc1C(=O)NC1CC2CCC1C2)S(=O)(=O)c1ccccc1 (stereo unspecified),5.72% (inactive)
17,CC1CCCC/C1=N\NC(=S)Nc1cccnc1 (stereo unspecified),-2.62% (inactive)
18,COc1ccccc1CNC(=O)CN(C)CC(=O)Nc1cccc(F)c1,-0.48% (inactive)
19,COc1ccc(NC(=O)CN(C)CC(=O)Nc2ccccc2SC)cc1Cl,-0.42% (inactive)
20,CCCCOc1ccc(C(C)NC(=O)C2CCCN(S(=O)(=O)CC)C2)cc1 (stereo unspecified),-2.95% (inactive)
21,CCC(=NCCO)c1c(O)n(C2CCCCC2)c(=O)[nH]c1=O,3.46% (inactive)
22,CCOC(=O)c1cnc2ccc(C)cc2c1Nc1ccc(N2CCOCC2)cc1,0.42% (inactive)
23,CCOC(=O)c1cnc2ccc(C(=O)OC)cc2c1Nc1ccc(C(=O)O)cc1,-2.69% (inactive)
24,O=C(O)c1cc(-n2cccc2)ccc1N1CCOCC1,-4.7% (inactive)

row,Structure (SMILES),inhibition
1,COc1ccccc1NC(=S)NC1CCCCCC1,-4.57% (inactive)
2,CN(C)/C=C(/C(=O)c1ccccc1)n1cncn1,-12.5% (inactive)
3,Cc1nn(C)c(C)c1/C=C(/C(=O)C(C)(C)C)n1cncn1,-5.89% (inactive)
4,Cn1cnc([N+](=O)[O-])c1Cl,0.19% (inactive)
5,CCS(=O)(=O)c1c([N+](=O)[O-])ncn1C,76.2% (inactive)
6,Cn1cnc([N+](=O)[O-])c1Oc1ccc2ccccc2c1,13.9% (inactive)
7,Cc1cccc(Sc2c([N+](=O)[O-])ncn2C)c1,4.79% (inactive)
8,Cc1cccc(C(=O)N=c2c(C#N)cc3c(=O)n4cccc(C)c4nc3n2Cc2ccco2)c1,-8.85% (inactive)
9,CCN(C(=O)COC(=O)c1cc(S(=O)(=O)Nc2c(C)n(C)n(-c3ccccc3)c2=O)ccc1Cl)C1CCCCC1,-3.86% (inactive)
10,Cc1cccc(NC(=O)CCOc2ccccc2)c1,-1.8% (inactive)
11,Cc1cc(C)n(-c2nc(-c3ccccc3)cs2)n1,4.34% (inactive)
12,O=C(CNC(=O)c1ccco1)OCc1ccc(C(=O)c2ccccc2)cc1,3.51% (inactive)
13,Cc1ccc(C)c(CSCC(=O)NCc2cccs2)c1,-7.19% (inactive)
14,Cc1cccc(N2CCN(Cc3ccoc3)CC2)c1C,2.81% (inactive)
15,Cc1cc(C)n(-c2nc(SCC(=O)Nc3nccs3)c3c4c(sc3n2)COC(C)(C)C4)n1,23.3% (inactive)
16,Cc1cc(C)n(-c2nc(SCC(=O)O)c3c4c(sc3n2)CCCC4)n1,63.1% (inactive)
17,Cc1cc(C)n(-c2nc(SCCN(C)C)c3c4c(sc3n2)COC(C)(C)C4)n1,14.6% (inactive)
18,Cc1cc(C)n(-c2nc(NCCCN(C)C)c3c4c(sc3n2)CCCC4)n1,17.3% (inactive)
19,CC1(C)Cc2c(sc3nc(SCC(=O)O)[nH]c(=O)c23)CO1,-1.16% (inactive)
20,CCCN(CC(=O)Nc1ccc(F)c(F)c1F)Cc1cc(=O)n2ccsc2n1,-1.11% (inactive)
21,O=C(NCc1ccco1)C12CC3CC(C1)CC(C(=O)NCc1ccco1)(C3)C2,-5.09% (inactive)
22,O=c1c2ccccc2nc(-c2ccccc2Cl)n1O,2.24% (inactive)
23,O=c1c2ccccc2nc(-c2cccc(Cl)c2)n1O,66.9% (inactive)
24,CC1CC(C)CN(c2ccc(C(=O)NCc3ccc4c(c3)OCO4)cc2[N+](=O)[O-])C1 (stereo unspecified),13.2% (inactive)
